Consider 61 compounds from PubChem BioAssay AID2599 (Sanford-Burnham Center for Chemical Genomics, 2010).

Among all 330,000 compounds or so, about 5,800 (1.8%) were called active. Shown is part of a subset that was picked to be rich in actives. Unmarked numbers belong to inactive results.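 The calls were made as follows: active = inhibition above about 50% at the single tested dose (limit read from the data); inactive = the rest.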

Sequence of Sentrin-specific protease 6 (Homo sapiens) (Q9GZR1 628-1112 limits assumed): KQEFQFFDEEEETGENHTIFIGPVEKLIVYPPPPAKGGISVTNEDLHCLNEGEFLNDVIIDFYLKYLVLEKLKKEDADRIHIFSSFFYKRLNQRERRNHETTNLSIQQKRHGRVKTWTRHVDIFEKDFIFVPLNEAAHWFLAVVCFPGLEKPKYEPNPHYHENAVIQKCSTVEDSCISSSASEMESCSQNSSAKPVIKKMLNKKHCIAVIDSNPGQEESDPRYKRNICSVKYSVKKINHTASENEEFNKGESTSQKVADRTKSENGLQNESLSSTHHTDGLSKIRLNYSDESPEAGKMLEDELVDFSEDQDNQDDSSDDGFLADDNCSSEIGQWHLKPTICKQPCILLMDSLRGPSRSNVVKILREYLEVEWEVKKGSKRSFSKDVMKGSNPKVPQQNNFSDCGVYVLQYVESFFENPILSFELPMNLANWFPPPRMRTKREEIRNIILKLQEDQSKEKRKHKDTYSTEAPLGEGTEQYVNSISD

The assay has as its target Sentrin-specific protease 6 (Homo sapiens) (UniProt Q9GZR1). The assay can be described thus: inhibition of human SENP6 catalytic domain – biochemical, luminescence, uHTS, primary screen (AID 2599).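 Also: plate controls were DMSO wells with enzyme for no effect and DMSO wells lacking enzyme for full effect.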 Conditions: Recombinant SENP6 catalytic domain, aminoluciferin luminescence; at 10 µM; stronger effect = higher value.
For the compound `Cc1ccc(NC(=S)N(CCCN2CCCC2)Cc2cccn2Cc2ccc(Cl)cc2)cc1`, the inhibition (usually the relative decrease from the control value, in per cent) was -18%.

For the compound `COc1ccccc1C(=O)NCCC(=O)NC(C)CCc1ccccc1` (stereo unspecified), the inhibition is -4.44%.

With `O=C(Nc1cccc2cccnc12)c1cccc(Cl)c1`, the inhibition is 38.9%.

As for `O=C(COC(=O)c1n[nH]c2ccccc12)Nc1ccccc1Br`, the inhibition is -4.53%.

With `COc1ccc(/C=C/c2noc(-c3ccccc3OC(C)=O)n2)cc1`, the inhibition was 89.4% (active).

Regarding `CC(=O)C(CC(=O)N1CCCC1)C(=O)Nc1ccc(Cl)cc1` (stereo unspecified), the inhibition is -4.11%.

Regarding `CCn1cc(-c2cc(C(=O)O)on2)c(C)n1`, the inhibition is 15.3%.

Take `C/C=C/C=C/C(=O)O`: the inhibition is -2.25%.

On to `O=C(NCCCn1ccnc1)c1cc(-c2ccccc2)on1`, for which the inhibition was 13.4%.

As to `Cc1csc(NC(=O)c2ccc(C)s2)n1`, the inhibition was 0.083%.

Take `CC(C)Cn1c(N)c(C(=O)NCc2cccs2)c2nc3ccccc3nc21`: the inhibition was 80.7% (active).

For `O=C(COc1ccccc1)N1CCN=C1SCc1cccc(F)c1`, the inhibition was -16.4%.

With `CC(OC(=O)c1ccc(S(=O)(=O)N2CCOCC2)cc1)c1ccccc1` (stereo unspecified), the inhibition was -4.11%.

In the case of `O=c1oc2ccccc2cc1-c1cn(-c2ccccc2)c(=S)[nH]1`, the inhibition was 94% (active).

For `O=C(Nc1ccc(NC(=O)c2cccs2)cn1)c1ccco1`, the inhibition is 22%.

For the compound `Cc1ccc(Cn2ccc(NC(=O)C3C4CCC(C4)C3C(=O)O)n2)cc1` (stereo unspecified), the inhibition is 13.1%.

Turning to `CC(C)Oc1ccc(CN2CCC(n3nccc3NC(=O)c3cccnc3)CC2)cc1`, the inhibition was 0.591%.

Consider `CCn1c(SCC(=O)Nc2cccc(F)c2)nnc1-c1cc2cc(Br)ccc2o1`, for which the inhibition was -0.574%.

`Cc1ccccc1NC(=O)CSc1ccc2nnc(-c3ccccn3)n2n1`: the inhibition was -3.48%.

Take `CCCc1nc2ccccc2c(=O)n1/N=C/c1ccc(O)c(O)c1`: the inhibition is -27.3%.

In the case of `CC(=O)Oc1ccc2c(=O)oc(-c3ccc([N+](=O)[O-])cc3)nc2c1`, the inhibition is 32.4%.

Take `CC(=O)N1C(=O)/C(=C2\SC(=S)N(NC(=O)c3ccc(O)cc3)C2=O)c2ccccc21`: the inhibition is 80.2% (active).

For `O=C(NC1CC1)c1ccc(-c2ccccc2)cc1`, the inhibition is -15.5%.

As for `CCc1noc(C)c1C(=O)Nc1nc(-c2ccccc2)cs1`, the inhibition was -13.3%.

For the compound `O=c1c2ccccc2ncn1/N=C/c1ccccc1`, the inhibition was 85.3% (active).

Regarding `COc1ccc(C(=O)/C=C/Nc2ccccn2)cc1`, the inhibition is 97.2% (active).

Consider `Cc1cccc(C2=N/C(=C/c3cccs3)C(=O)O2)c1`, for which the inhibition was 9.27%.

Turning to `O=C(O)CC(Cn1cnnn1)c1ccccc1` (stereo unspecified), the inhibition is -0.459%.

Take `CCOC(=O)[C@H]1[C@H]2COc3cc(OC)ccc3[C@@H]2N2C(=O)CN(Cc3ccc(Cl)cc3)C(=O)[C@@]12C`: the inhibition is -7.07%.

For `Cc1ccc2sc(NNC(=O)c3ccc4c(c3)OCCO4)nc2c1C`, the inhibition is 12.7%.

Take `O=[N+]([O-])c1ccccc1SNc1ccccn1`: the inhibition is -6.35%.

As for `CCCCNC(=O)c1cn(CC)c2cc(N3CCN(C(=O)c4ccco4)CC3)c(F)cc2c1=O`, the inhibition is 12.7%.

Regarding `COc1ccc(N2CCN(CCCNC(=O)C3CCN(S(=O)(=O)N4CCOCC4)CC3)CC2)cc1`, the inhibition was 8.09%.

Turning to `COc1ccccc1-c1nnc(-c2ccc(F)cc2)o1`, the inhibition was 40.7%.

Consider `COc1ccc2oc(=O)cc(CN3CCOCC3)c2c1`, for which the inhibition is -0.296%.

Take `COc1ccc2oc(C(=O)NCC(Cc3ccccc3)N(C)C)c(C)c2c1` (stereo unspecified): the inhibition is -20.2%.

Consider `COc1ccc(-c2cn3cccnc3n2)cc1`, for which the inhibition is -11.4%.

For the compound `Cc1csc(OCC(=O)Nc2ccc(C)c(C)c2)n1`, the inhibition is -7.65%.

For the compound `CC(C)(CNC(=O)c1ccc(Cl)c(S(=O)(=O)N2CCc3ccccc3C2)c1)N1CCOCC1`, the inhibition was -0.183%.

As for `C1=C(CCNc2ncnc3c2cnn3-c2ccccc2)CCCC1`, the inhibition is 62.1% (active).

In the case of `COc1cc(/C=N/NC(=O)CCc2n[nH]c(=O)[nH]c2=O)ccc1O`, the inhibition was -10.3%.

As to `COc1ccc(OCC(=O)Nc2ccc(NC(=O)c3ccco3)c(C)c2)cc1`, the inhibition is -34.6%.

In the case of `Cc1ccnc2nc(C(=O)Nc3nnc(-c4ccccc4)o3)nn12`, the inhibition is 7.14%.

As to `COc1ccc(OC)c(/C=C/C(=O)c2ccc3c(c2)OCO3)c1`, the inhibition was -8.22%.

Consider `Cc1ccc(/C(N)=N/OC(=O)COc2ccc(Cl)c(C)c2)cc1`, for which the inhibition was -9.12%.

`COc1cccc(N2C(=O)CC(N3CCc4ccccc4C3)C2=O)c1` (stereo unspecified): the inhibition was 0.083%.

As for `COc1ccc(CN(Cc2ccco2)S(=O)(=O)c2ccc(S(=O)(=O)N3CCCC3)cc2)cc1`, the inhibition is 3.07%.

Turning to `O=C(Nc1ccc(NC(=O)c2ccco2)c(Cl)c1)c1cccc([N+](=O)[O-])c1`, the inhibition is 14.1%.

Consider `COc1ccc(-c2cn3ccsc3n2)cc1`, for which the inhibition was 64% (active).

For the compound `Clc1ccc(COn2c(-c3ccc(Cl)cc3Cl)nc3ncccc32)cc1`, the inhibition is 3.31%.

Take `O=C(COC(=O)c1ccc2c(c1)OCCO2)NCc1ccccc1Cl`: the inhibition was 3.1%.

For `Cc1noc(C)c1C(=O)Nc1ccccn1`, the inhibition was -8.05%.

Take `COc1ccc(-n2nnnc2-c2nc3ccccc3s2)cc1`: the inhibition is 54.6% (active).

With `COc1cccc(C(=O)Nc2ccc(N3CCCC3)cc2)c1`, the inhibition is 97.6% (active).

In the case of `O=C(Nc1ccc(C2CC2(Cl)Cl)cc1)c1cccc([N+](=O)[O-])c1` (stereo unspecified), the inhibition was 76.9% (active).

For the compound `CN(C(=O)c1ccccc1)c1nccnc1C#N`, the inhibition was 11.5%.

With `Cc1ccc(O)c(CNc2nc3ccccc3[nH]2)c1`, the inhibition was -16.5%.

`CCOc1ccc(C(=O)Nc2cccc(-c3ccc4nncn4n3)c2)cc1`: the inhibition was 5.7%.

In the case of `COc1cccc(NC(=O)N2CCC(NC(=O)C(Cc3cccc(C)c3)NC(C)=O)CC2)c1` (stereo unspecified), the inhibition was 20.6%.

For `COCCn1nnnc1C(c1cc2ccc(OC)cc2[nH]c1=O)N1CCc2ccccc2C1` (stereo unspecified), the inhibition is 72.7% (active).

As to `CC1=C/C(=N\OS(=O)(=O)c2ccccc2)C=CC1=O`, the inhibition is -4.19%.
